Out of some 5,500 compounds screened, about 2,000 (36%) were called active. Inconclusive results (about 18%) are left out. Cut-off read from the data, not from the text of the source: active = normalized growth mostly below about 0.91 (no sharp cut-off); inconclusive = no clear call, values can overlap the other calls; inactive = mostly above about 0.92. The list shows a part of the results.
Test: chemical genetic growth profiling, strain panel (AID 1159580);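 note: tested at 20 µM; growth read once vehicle control cultures reached saturation at 30 °C; 1 = growth at the plate median or of vehicle wells; lower values mean less growth of the strain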
Details: growth OD
[1] = S. cerevisiae deletion strains, locus YAL013W, strain DEP1, active compounds read low
[2] = S. cerevisiae deletion strains, locus YAL040C, strain CLN3, active compounds read low
[3] = S. cerevisiae deletion strains, locus YDR363W, strain ESC2, active compounds read low
[4] = S. cerevisiae deletion strains, locus YER002W, strain NOP16, active compounds read low
[5] = S. cerevisiae deletion strains, locus YGR078C, strain PAC10, active compounds read low
[6] = S. cerevisiae deletion strains, locus YGR229C, strain SMI1, active compounds read low
[7] = S. cerevisiae deletion strains, locus YJR075W, strain HOC1, active compounds read low
[8] = S. cerevisiae deletion strains, locus YMR263W, strain SAP30, active compounds read low
[9] = S. cerevisiae deletion strains, locus YNL153C, strain GIM3, active compounds read low
[10] = S. cerevisiae deletion strains, locus YNL175C, strain NOP13, active compounds read low
[11] = S. cerevisiae deletion strains, locus YNL197C, strain WHI3, active compounds read low
[12] = S. cerevisiae deletion strains, locus YNL224C, strain SQS1, active compounds read low
[13] = S. cerevisiae deletion strains, locus YOR083W, strain WHI5 (second series), active compounds read low
[14] = S. cerevisiae deletion strains, locus YPL055C, strain LGE1, active compounds read low
[15] = S. cerevisiae deletion strains, locus YDL101C, strain DUN1, active compounds read low
[16] = S. cerevisiae deletion strains, locus YHR030C, strain SLT2, active compounds read low
[17] = S. cerevisiae deletion strains, locus YCL061C, strain MRC1 (second series), active compounds read low
[18] = S. cerevisiae deletion strains, locus YDR150W, strain NUM1, active compounds read low
[19] = S. cerevisiae deletion strains, locus YMR307W, strain GAS1, active compounds read low
[20] = S. cerevisiae deletion strains, locus YBR229C, strain ROT2, active compounds read low
[21] = S. cerevisiae deletion strains, locus YEL061C, strain CIN8, active compounds read low
[22] = S. cerevisiae deletion strains, locus YHR087W, strain rtc3, active compounds read low
[23] = S. cerevisiae deletion strains, locus YJL187C, strain SWE1, active compounds read low
[24] = S. cerevisiae deletion strains, locus YJR043C, strain POL32, active compounds read low
[25] = S. cerevisiae deletion strains, locus YLR039C, strain RIC1, active compounds read low
[26] = S. cerevisiae deletion strains, locus YLR058C, strain SHM2 (second series), active compounds read low
[27] = S. cerevisiae deletion strains, locus YLR085C, strain ARP6, active compounds read low
[28] = S. cerevisiae deletion strains, locus YLR262C, strain YPT6, active compounds read low
[29] = S. cerevisiae deletion strains, locus YML094W, strain GIM5, active compounds read low
[30] = S. cerevisiae deletion strains, locus YMR219W, strain ESC1, active compounds read low
[31] = S. cerevisiae deletion strains, locus YNL298W, strain CLA4 (second series), active compounds read low
[32] = S. cerevisiae deletion strains, locus YNL322C, strain KRE1, active compounds read low
[33] = S. cerevisiae deletion strains, locus YNR030W, strain Alg12, active compounds read low
[34] = S. cerevisiae deletion strains, locus YOL006C, strain TOP1, active compounds read low
[35] = S. cerevisiae deletion strains, locus YPL241C, strain CIN2, active compounds read low
[36] = S. cerevisiae deletion strains, locus YPR135W, strain CTF4, active compounds read low

Measured: normalized growth

NCCCCNS(=O)(=O)c1cccc2c(Cl)cccc12
inactive: [1] 1.01 | [2] 1.02 | [3] 1.01 | [4] 1.01 | [5] 1.01 | [6] 1.04 | [7] 0.989 | [8] 1.01 | [9] 0.993 | [10] 1 | [11] 1 | [12] 0.995 | [13] 1.02 | [14] 1.01

N=c1ccc2nc3c(Cl)c4c(c(Cl)c3oc-2c1S(=O)(=O)O)Nc1ccc(N)c(S(=O)(=O)O)c1O4
inactive: S. cerevisiae deletion strains, locus YAR019C, strain CDC15, active compounds read low 1.01 | S. cerevisiae deletion strains, locus YBL105C, strain PKC1, active compounds read low 1.01 | S. cerevisiae deletion strains, locus YBR135W, strain CKS1, active compounds read low 1.01 | S. cerevisiae deletion strains, locus YBR136W, strain MEC1, active compounds read low 1.01 | S. cerevisiae deletion strains, locus YBR160W, strain CDC28, active compounds read low 1.01 | S. cerevisiae deletion strains, locus YDL017W, strain CDC7, active compounds read low 1.02 | S. cerevisiae deletion strains, locus YDL028C, strain MPS1, active compounds read low 1.01 | [15] 1.01 | S. cerevisiae deletion strains, locus YDL108W, strain KIN28, active compounds read low 1.01 | S. cerevisiae deletion strains, locus YDL132W, strain cdc53, active compounds read low 1 | S. cerevisiae deletion strains, locus YDL214C, strain PRR2, active compounds read low 1.02 | S. cerevisiae deletion strains, locus YDR052C, strain DBF4, active compounds read low 1.01 | S. cerevisiae deletion strains, locus YDR054C, strain cdc34, active compounds read low 1 | S. cerevisiae deletion strains, locus YDR226W, strain ADK1, active compounds read low 0.993 | S. cerevisiae deletion strains, locus YDR477W, strain SNF1, active compounds read low 1.01 | S. cerevisiae deletion strains, locus YER123W, strain YCK3, active compounds read low 1.01 | S. cerevisiae deletion strains, locus YER133W, strain GLC7, active compounds read low 0.992 | S. cerevisiae deletion strains, locus YFL009W, strain cdc4, active compounds read low 0.997 | S. cerevisiae deletion strains, locus YFL029C, strain CAK1, active compounds read low 1 | S. cerevisiae deletion strains, locus YFR003C, strain YPI1, active compounds read low 1.01 | S. cerevisiae deletion strains, locus YFR019W, strain FAB1, active compounds read low 0.993 | S. cerevisiae deletion strains, locus YFR028C, strain CDC14, active compounds read low 1.01 | S. cerevisiae deletion strains, locus YGR040W, strain KSS1, active compounds read low 1.02 | S. cerevisiae deletion strains, locus YGR052W, strain FMP48, active compounds read low 1.09 | S. cerevisiae deletion strains, locus YGR092W, strain DBF2, active compounds read low 1.03 | [16] 0.962 | S. cerevisiae deletion strains, locus YHR079C, strain IRE1, active compounds read low 0.995 | S. cerevisiae deletion strains, locus YHR082C, strain KSP1, active compounds read low 1.16 | S. cerevisiae deletion strains, locus YHR205W, strain SCH9, active compounds read low 1 | S. cerevisiae deletion strains, locus YIL147C, strain SLN1, active compounds read low 1.01 | S. cerevisiae deletion strains, locus YJL095W, strain BCK1, active compounds read low 1.06 | S. cerevisiae deletion strains, locus YJL128C, strain PBS2, active compounds read low 1 | S. cerevisiae deletion strains, locus YJL157C, strain FAR1, active compounds read low 0.994 | S. cerevisiae deletion strains, locus YJR016C, strain ILV3, active compounds read low 1.02 | S. cerevisiae deletion strains, locus YJR066W, strain TOR1 (second series), active compounds read low 0.981 | S. cerevisiae deletion strains, locus YJR066W, strain TOR1, active compounds read low 1.14 | S. cerevisiae deletion strains, locus YKL048C, strain ELM1, active compounds read low 1.01 | S. cerevisiae deletion strains, locus YKL067W, strain YNK1, active compounds read low 1.01 | S. cerevisiae deletion strains, locus YKL101W, strain HSL1, active compounds read low 1.02 | S. cerevisiae deletion strains, locus YKL193C, strain SDS22, active compounds read low 1.01 | S. cerevisiae deletion strains, locus YKL203C, strain TOR2, active compounds read low 1.06 | S. cerevisiae deletion strains, locus YLR113W, strain HOG1, active compounds read low 1.06 | S. cerevisiae deletion strains, locus YLR133W, strain CKI1, active compounds read low 1.01 | S. cerevisiae deletion strains, locus YLR403W, strain SFP1, active compounds read low 0.975 | S. cerevisiae deletion strains, locus YML070W, strain DAK1, active compounds read low 1.02 | S. cerevisiae deletion strains, locus YMR001C, strain CDC5, active compounds read low 1.01 | S. cerevisiae deletion strains, locus YMR205C, strain PFK2 (second series), active compounds read low 1.02 | S. cerevisiae deletion strains, locus YMR277W, strain FCP1, active compounds read low 1.01 | S. cerevisiae deletion strains, locus YNL006W, strain LST8, active compounds read low 1 | S. cerevisiae deletion strains, locus YNL020C, strain ARK1, active compounds read low 1.02 | S. cerevisiae deletion strains, locus YNL161W, strain CBK1, active compounds read low 0.998 | S. cerevisiae deletion strains, locus YNL183C, strain NPR1, active compounds read low 1.11 | S. cerevisiae deletion strains, locus YNL207W, strain RIO2, active compounds read low 1.02 | S. cerevisiae deletion strains, locus YNL222W, strain SSU72, active compounds read low 1.01 | S. cerevisiae deletion strains, locus YNL307C, strain MCK1 (second series), active compounds read low 1.01 | S. cerevisiae deletion strains, locus YOL078W, strain AVO1, active compounds read low 1.01 | S. cerevisiae deletion strains, locus YOL136C, strain PFK27, active compounds read low 1 | S. cerevisiae deletion strains, locus YOR061W, strain CKA2, active compounds read low 1.02 | S. cerevisiae deletion strains, locus YOR119C, strain RIO1, active compounds read low 1.08 | S. cerevisiae deletion strains, locus YOR231W, strain MKK1, active compounds read low 1.04 | S. cerevisiae deletion strains, locus YOR329C, strain SCD5, active compounds read low 1.01 | S. cerevisiae deletion strains, locus YPL031C, strain PHO85, active compounds read low 1.01 | S. cerevisiae deletion strains, locus YPL153C, strain RAD53, active compounds read low 1.01 | S. cerevisiae deletion strains, locus YPL204W, strain HRR25, active compounds read low 1 | S. cerevisiae deletion strains, locus YPL209C, strain IPL1, active compounds read low 1.01 | S. cerevisiae deletion strains, locus YPL256C, strain CLN2, active compounds read low 0.998 | S. cerevisiae deletion strains, locus YPR025C, strain CCL1, active compounds read low 1.01 | S. cerevisiae deletion strains, locus YPR106W, strain ISR1, active compounds read low 1.02 | S. cerevisiae deletion strains, locus YPR111W, strain DBF20, active compounds read low 1 | S. cerevisiae deletion strains, strain NNK1, active compounds read low 1.03 | S. cerevisiae deletion strains, strain TSCII, active compounds read low 1

Cc1ccc(C(=O)O[C@H](C(=O)O)[C@H](OC(=O)c2ccc(C)cc2)C(=O)O)cc1
inactive: [2] 1.01 | [17] 1 | [18] 1.01 | [3] 1.03 | [4] 1.01 | [6] 1.01 | [19] 0.99 | [10] 1 | [11] 1 | [12] 1 | [13] 0.997 | [14] 0.999

O=C(NNC(=O)c1ccccc1[N+](=O)[O-])c1ccc(Cl)cc1
active: [24] 0.869
inactive: [1] 1.02 | [20] 1.03 | S. cerevisiae deletion strains, locus YCL061C, strain MRC1, active compounds read low 1.02 | [15] 0.981 | [18] 0.904 | [21] 1.01 | [5] 0.995 | [16] 1.14 | [22] 0.994 | [23] 1 | [7] 0.991 | S. cerevisiae deletion strains, locus YKL190W, strain CNB1, active compounds read low 1.01 | [25] 1.03 | [26] 1.01 | [27] 1.05 | [28] 1.01 | [29] 1.02 | [30] 1.02 | [8] 0.91 | [9] 0.993 | [31] 1.04 | [32] 1.01 | [33] 1.03 | [34] 1.13 | [14] 0.9 | [35] 1.03 | [36] 1.16

Cc1ccc(C(=O)c2ccccc2[N+](=O)[O-])cc1
active: [19] 0.622 | [35] 0.828
inactive: [1] 0.989 | [20] 0.99 | [15] 0.983 | [18] 0.957 | [21] 0.979 | [5] 0.982 | [16] 0.797 | [22] 0.964 | [23] 0.987 | [24] 0.99 | [7] 0.943 | [25] 0.913 | [26] 0.995 | [27] 0.9 | [28] 0.948 | [29] 0.96 | [30] 0.98 | [8] 0.98 | S. cerevisiae deletion strains, locus YNL128W, strain TEP1, active compounds read low 1.01 | [9] 0.954 | [31] 0.934 | [32] 0.997 | [33] 0.939 | [34] 0.779 | [14] 0.946 | [36] 0.8 | S. cerevisiae strains, strain wild type, active compounds read low 1

O=C(c1cc(O)c(O)c([N+](=O)[O-])c1)c1ccccc1F
inactive: [2] 0.964 | [17] 0.953 | [3] 0.98 | [4] 0.978 | [5] 0.977 | [6] 0.886 | [19] 0.966 | [10] 0.985 | [11] 0.97 | [12] 0.969 | [13] 0.996 | [35] 0.99

CCOC(=O)CSc1nnc(-c2cc(C(C)(C)C)nn2Cc2cccc(C)c2)n1C1CCCCC1
inactive: [1] 1.03 | [20] 0.989 | [15] 1.01 | [18] 1 | [21] 0.997 | [5] 1.01 | [6] 0.993 | [16] 0.92 | [22] 0.986 | [23] 0.994 | [24] 0.994 | [7] 0.98 | [25] 0.909 | [26] 0.99 | [27] 0.975 | [28] 0.901 | [29] 1.02 | [30] 0.998 | [8] 1 | [9] 1.02 | [31] 1 | [32] 0.994 | [33] 0.987 | [14] 1.03 | [35] 0.968 | [36] 1.01

From PubChem BioAssay AID1159580 (chemical genetic matrix, 2015)
